Results reported in PubChem BioAssay AID2499 (National Center for Advancing Translational Sciences (NCATS), 2010).
Records with an inconclusive call do not appear. Calls of active or inactive are those of the source. Calls follow the shape of the dose curve; as a rule, active = well fitted inhibition curve with a large enough effect; inconclusive = small, poorly fitted or top-dose-only effect; inactive = flat fitted curve, though single readings scatter.

target: Galactokinase (Homo sapiens) (UniProt P51570); assay: Confirmation Assay for Inhibitors of Human Galactokinase (GALK): probe SAR; details: purified GALK, Kinase-Glo ATP depletion luminescence; series mostly up to 115 µM; activity change, negative = inhibition: at the top concentration
Sequence (P51570 whole entry, looked up): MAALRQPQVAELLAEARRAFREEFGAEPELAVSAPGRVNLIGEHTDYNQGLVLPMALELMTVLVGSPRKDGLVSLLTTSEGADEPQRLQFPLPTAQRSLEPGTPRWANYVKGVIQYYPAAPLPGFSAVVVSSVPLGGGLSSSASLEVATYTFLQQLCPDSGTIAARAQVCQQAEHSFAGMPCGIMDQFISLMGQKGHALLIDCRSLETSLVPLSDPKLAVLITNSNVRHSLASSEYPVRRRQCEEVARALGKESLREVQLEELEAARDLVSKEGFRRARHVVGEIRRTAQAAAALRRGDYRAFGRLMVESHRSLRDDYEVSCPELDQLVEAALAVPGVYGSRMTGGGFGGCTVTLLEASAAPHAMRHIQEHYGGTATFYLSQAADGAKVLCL
Description: NIH Molecular Libraries Probe Production Centers Network [MLPCN] NIH Chemical Genomics Center [NCGC] MLPCN Grant: R03 MH085689-01 Assay Submitter (PI): Kent Lai (University of Utah School of Medicine, 50 N Mario Capecchi Drive, Salt Lake City, UT 84132) NCGC Assay Overview Inherited deficiency of galactose-1-phosphate uridyltransferase (GALT) can result in a potentially lethal disorder called Classic Galactosemia (OMIM 230400). Several lines of evidence indicate that an elevated level of galactose-1-phosphate (gal-1-p), the product of galactokinase (GALK), is a major, if not sole, pathogenic mechanism in patients with classic galactosemia. Therefore, finding inhibitors of GALK is a potential novel therapy for this inherent metabolic disease and is the long term goal of this project. Active compounds observed in the qHTS GALK assay (AID: 1868) were cherry picked and re-screened for validation. GALK (provided by Kent Lai) was assayed using ATP and D-(+)-Galactose (Sigma-Aldrich cat# G0750) as substrates. Promega Kinase-Glo Plus (cat# V3774) technology was used to detect the residual ATP following kinetic reaction. Briefly, the Kinase-Glo Plus contains Ultra-Glo [1] luciferase and D-luciferin which generates a bioluminescence signal from the remaining ATP. Kinase reactions with and without GALK were used as negative and positive controls together with Protein Tyrosine Phosphatase CD45 inhibitor (EMD Bioscience cat# 540215) which is shown to inhibit GALK activity.
NCGC Assay Protocol Summary: Three uL/well of ATP-buffer solution (35 uM ATP, 20mM HEPES pH8.0, 5 mM MgCl2, 60 mM NaCl, 1 mM DTT, 0.01% BSA final concentration) was dispensed into 1536-well, assay plates (Greiner, solid white medium-binding plates) with Aurora Discovery BioRAPTR Flying Reagent Dispenser (FRD; Beckton-Dickenson). Compound and control solution (23 nL) was transferred to the assay plate using the Kalypsys 1536-pin tool apparatus. One uL/well GALK-galactose solution (5 nM GALK, 100 uM galactose, 20 mM HEPES pH8.0, 5 mM MgCl2, 60 mM NaCl, 1 mM DTT, 0.01% BSA final concentration) was then added using the FRD yielding a total kinase reaction volume of 4 uL/ well. After 1 hour of room temperature incubation, 4 uL Kinase-Glo Plus reagent was added for a final assay volume of 8 uL/well. Luminescence was detected with the ViewLux plate reader (Perkin Elmer, Waltham, MA) after 2 min incubation using a 1 sec exposure time and 2x binning.

Potency, active:
O=C1CCCC2=C1C(c1ccccc1Cl)N=C(Nc1nc3ccccc3o1)N2 (centres undefined) 0.595 µM, O=C1CCCC2=C1C1(CCCC1)N=C(Nc1nc3cc(Cl)ccc3o1)N2 6.68 µM, O=C1CCCC2=C1C1(CCSC1)N=C(Nc1nc3ccccc3o1)N2 (centres undefined) 2.66 µM, O=C1CCC2=C1C1(CCCC1)N=C(Nc1nc3ccccc3o1)N2 11.9 µM, O=C1CCCC2=C1C1(CCS(=O)(=O)C1)N=C(Nc1nc3ccccc3o1)N2 (centres undefined) 6.68 µM, CC1(C)N=C(Nc2nc3ccccc3o2)NC2=C1C(=O)CCC2 47.3 µM, Cc1ccc2oc(NC3=NC4(CCCC4)C4=C(CCCC4=O)N3)nc2c1 5.95 µM, O=C1CCCC2=C1C1(CCCC1)N=C(Nc1nc3cc(Br)ccc3o1)N2 7.49 µM, COc1cccc(C2N=C(Nc3nc4ccccc4o3)NC3=C2C(=O)CC(C)(C)C3)c1 (centres undefined) 37.5 µM, O=C1CCC2=C1C(c1ccccc1Cl)N=C(Nc1nc3ccccc3o1)N2 (centres undefined) 11.9 µM, O=C1CCCC2=C1C1(CCCCC1)N=C(Nc1nc3ccccc3o1)N2 13.3 µM, CC1(C)CC(=O)C2=C(C1)NC(Nc1nc3ccccc3o1)=NC21CCCC1 6.68 µM, CC1CCC2(C1)N=C(Nc1nc3ccccc3o1)NC1=C2C(=O)CCC1 (centres undefined) 11.9 µM, CC1(C)CC(=O)C2=C(C1)NC(Nc1nc3ccccc3o1)=NC2c1cccc(O)c1 (centres undefined) 21.1 µM, O=C1CCCC2=C1C1(CCC1)N=C(Nc1nc3ccccc3o1)N2 18.8 µM, O=C1CCCC2=C1C1(CCSCC1)N=C(Nc1nc3ccccc3o1)N2 1.06 µM, CC1(C)CC(=O)C2=C(C1)NC(Nc1nc3ccccc3o1)=NC2c1ccccc1Cl (centres undefined) 8.41 µM

Potency, inactive:
CCC1CCC2(C1)N=C(Nc1nc3ccccc3o1)NC1=C2C(=O)CCC1 (centres undefined)

Activity change, negative = inhibition, inactive:
O=C1CCCC2=C1C(c1ccc(Cl)cc1)N=C(Nc1nc3ccccc3o1)N2 (centres undefined) -19.6%, Cn1c(NC2=NC3(CCCC3)C3=C(CCCC3=O)N2)nc2ccccc21 -25%, O=C1CCCC2=C1[C@@]1(CCC(c3ccccc3)C1)N=C(Nc1nc3ccccc3o1)N2 (some centres undefined) -22.8%, CC1(C)CC(=O)C2=C(C1)NC(Nc1nc3ccccc3o1)=NC2c1cccc(F)c1 (centres undefined) -4.97%, O=C1CC(c2ccccc2)CC2=C1C1(CCCCC1)N=C(Nc1nc3ccccc3o1)N2 (centres undefined) -21.5%, COc1ccc(C2N=C(Nc3nc4ccccc4o3)NC3=C2C(=O)CC(C)(C)C3)cc1 (centres undefined) -22.4%, O=C1CCCC2=C1C1(CCCC1)N=C(Nc1nc3ccccc3n1Cc1ccccc1)N2 -7.66%, COc1ccccc1C1N=C(Nc2nc3ccccc3o2)NC2=C1C(=O)CC(C)(C)C2 (centres undefined) -2.26%, Cc1ccc(C2N=C(Nc3nc4ccccc4o3)NC3=C2C(=O)CC(C)(C)C3)cc1 (centres undefined) 2.65%, Cc1nc(Nc2nc3ccccc3o2)nc2c1C(=O)CC(C)(C)C2 -7.11%, O=C1CCCC2=C1C1(CCCC1)N=C(Nc1nc3cc4ccccc4cc3o1)N2 -18.8%
